# Only some compounds are listed: those with a hit (about 2.9% of all), similar ones and a draw of the others.
# Smad3 inh: Smad3 (human) transcription factor binding inhibition; TR-FRET Smad3/Dy647-FoxH1 peptide binding, europium anti-His; inhibition, % at 25 µM; P84022; AID 630; actives 0.29% (n = 88,000);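 active means compounds that reduce the energy-transfer binding signal between the protein and its labelled peptide by more than half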;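 further: 0% = Smad3 plus labelled peptide maximal FRET and 100% = peptide-only background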
# ERb SRC1 inh: ER-beta (human) coactivator binding inhibition; TR-FRET ER-beta LBD / SRC1-Cy5 peptide binding; receptor agonist-loaded with 1 µM estradiol; inhibition, % at 25.6 µM; actives 1.3% (n = 86,000); AID 633;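 active means compounds whose percent inhibition of the receptor-coactivator binding signal exceeds about 50% in the single-dose screen, limit read from the data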;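 further: 0% = receptor plus peptide wells without compound and 100% = peptide-only wells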
# Target sequence (Q92731 whole entry, looked up, the tested form may be a part): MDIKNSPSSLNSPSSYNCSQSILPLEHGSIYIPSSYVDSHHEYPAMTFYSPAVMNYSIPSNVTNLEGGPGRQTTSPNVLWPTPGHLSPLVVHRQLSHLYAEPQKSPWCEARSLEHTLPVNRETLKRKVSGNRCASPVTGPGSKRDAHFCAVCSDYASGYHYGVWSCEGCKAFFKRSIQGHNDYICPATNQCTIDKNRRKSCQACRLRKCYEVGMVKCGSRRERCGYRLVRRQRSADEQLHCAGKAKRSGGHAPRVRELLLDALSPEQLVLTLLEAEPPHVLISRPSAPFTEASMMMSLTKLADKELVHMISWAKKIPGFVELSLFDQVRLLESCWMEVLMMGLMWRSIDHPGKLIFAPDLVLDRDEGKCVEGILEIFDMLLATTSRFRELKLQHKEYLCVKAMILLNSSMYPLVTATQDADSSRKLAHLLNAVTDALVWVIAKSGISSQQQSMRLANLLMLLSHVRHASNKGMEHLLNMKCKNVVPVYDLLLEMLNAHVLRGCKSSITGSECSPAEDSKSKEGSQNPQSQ
# ERa coact pot: enhances coactivator binding to human estrogen receptor alpha. P03372. TR-FRET ERalpha-LBD/SRC-Cy5 coactivator binding, 2 h; 100 = basal binding, no effect. coactivator binding (% of control), % at 25.6 µM. actives 1.3% (n = 86,000). AID 639; in the data active means activity above about 200%;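 further: binding measured in presence of low estradiol as agonist stimulus; 0% = peptide alone without receptor and 100% = receptor with peptide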
# HePTP inhibitor: inhibitors of human HePTP phosphatase | P35236 | recombinant HePTP phosphatase activity, OD absorbance | inhibition, % at 20 µM | actives 0.64% (n = 110,000); in the data active means inhibition above about 50%;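 further: plate controls were vehicle for no effect and reference inhibitor for full effect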
# Calb biofilm kill: kills Candida albicans biofilms; C. albicans biofilm + clotrimazole, Alamar Blue; inhibition, % at 6 µM; actives 0.14% (n = 85,000); AID 834;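 active means inhibition above 20%; inactive means inhibition below 20%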;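 further: preformed 24 hr biofilms exposed to compound for 48 hr; 0% = biofilm without compound and 100% = blank killed by clotrimazole plus chlorhexidine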
# ERa coact inh: blocks coactivator binding to human estrogen receptor alpha | actives 1.7% (n = 86,000) | inhibition, % at 25.6 µM | AID 629 | TR-FRET ER-alpha LBD / SRC-1 peptide, estradiol-bound | P03372; in the data active means inhibition above about 50%;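 further: 0% = receptor plus peptide control and 100% = peptide only without receptor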
# An asterisk follows results filed as active; i = inactive; . = not tested or not shown; [ ] = another dose, or the depositor's remark.
SMILES,Smad3 inh,ERb SRC1 inh,ERa coact pot,HePTP inhibitor,Calb biofilm kill,ERa coact inh
Cc1cc(S(=O)(=O)N(C)CCc2ccccc2)ccc1-n1cnnn1,6.8,0.6,124.2,2.6,6.2,4.9
O=C(Oc1ccc(-n2cnnn2)cc1)c1ccco1,-5.7,2.5,113.7,5.3,4.3,6.6
COc1ccc(C(=O)Nc2ccccc2)cc1NC(=O)c1c(OC)cccc1OC,.,.,.,-0.9,.,.
CN1CCN(C(=O)/C(=C/c2ccc(Cl)cc2)NC(=O)c2ccccc2)CC1,.,.,.,-7.6,.,.
CC(=O)c1ccc(C(=O)Nc2nnc(-c3ccc(Cl)cc3)o2)cc1,.,.,.,2.3,.,.
N#Cc1c(N)sc(=S)c2c1CCCCC2,9.6,57.0*[fluorescence artefact?],50.7,-3.3,5.2,36.4
CCOC(=O)c1ccc(Nc2nc3nonc3n3cnnc23)cc1,.,.,.,-3.7,.,.
Cc1ccc(NC2C=CS(=O)(=O)C2)cc1C (stereo not drawn),.,.,.,5.4,.,.
O=C(Nc1ccc2oc(-c3cccc(Cl)c3Cl)nc2c1)c1ccco1,.,.,.,101.0*,.,.
O=C(O)c1ccccc1NS(=O)(=O)c1ccc2c3c(cccc13)C(=O)N2,.,.,.,4.2,.,.
O=C(COC(=O)CCS(=O)(=O)c1ccc(Cl)cc1)Nc1ncc(Cl)cc1Cl,11.2,-0.1,100.6,5.0,5.7,-5.0
Nc1ccc(-c2ccc(Nc3cc(S(=O)(=O)O)c(N)c4c3C(=O)c3ccccc3C4=O)cc2)c(S(=O)(=O)O)c1,93.7*,.,.,.,.,.
O=C(CCCOc1ccc(Cl)c(Cl)c1)Nc1cccc2ccccc12,.,.,.,8.1,.,.
O=C(COc1ccc(Br)cc1)Nc1ccc(-c2nnc(-c3ccco3)o2)cc1,-5.1,3.0,267.8*[fluorescence artefact?],-9.6,3.7,3.5
Cc1ccc(OCC(=O)Nc2ccc(C)cc2Br)c(C)c1,.,.,.,2.0,.,.
CCOC(=O)Cn1cnc2sc3c(c2c1=O)CCC3,1.5,70.0*,86.5,-2.2,5.8,63.5*[fluorescence artefact?]
COC(=O)C1=C(C)N(C)C(C)=C(C(=O)OC)C1c1cccc(OC)c1,.,.,.,2.2,.,.
N#CCSc1ncnc2sc3c(c12)CCC3,-3.9,44.2,75.4,12.5,9.1,42.0
CC1CCN(CCOCCOc2ccccc2F)CC1,.,.,.,4.6,.,.
N#Cc1c(C(F)(F)F)cc(-c2ccccc2)nc1SCc1nc(N)nc(N2CCOCC2)n1,2.6,48.9,361.9*[fluorescence artefact?],11.2,-6.5,62.1*
COC(=O)c1ccc(COc2ccc3c4c(c(=O)oc3c2)CCC4)o1,i,18.6,239.9*[fluorescence artefact?],1.8,1.2,36.9
CCOC(=O)c1sc(=NC(=O)c2cccc(OC)c2)n(C)c1C,0.2,29.1,140.7,2.0,0.0,11.2
CCOC(=O)c1ccccc1NC(=O)CCc1ccccc1,.,.,.,-11.2,.,.
O=C(Nc1ccc(I)cc1)c1cc(-c2cccs2)nc2ccccc12,.,.,.,10.9,.,.
COc1cc(S(=O)(=O)NC(C)C)ccc1Cl,5.7,1.8,89.2,.,7.2,65.4*[fluorescence artefact?]
SMILES,Smad3 inh,ERb SRC1 inh,ERa coact pot,HePTP inhibitor,Calb biofilm kill,ERa coact inh
CSc1nc(N(CCO)CCO)c2sc3nc(-c4ccco4)c4c(c3c2n1)CCC4,32.0,83.4*[fluorescence artefact?],52.3,.,7.6,80.7*[fluorescence artefact?]
O=C(NCc1ccccn1)c1ccc(/C=N/O)nc1,0.5,65.8*[fluorescence artefact?],92.1,8.2,9.0,1.1
Cc1ccc(N2C(=O)/C(=C/c3cc(Br)ccc3O)C(=O)NC2=S)cc1,.,.,.,5.1,.,.
Cc1ccc(/C=c2/sc3n(c2=O)C(N)=C(C#N)C(c2ccc(C)o2)C=3C#N)o1 (stereo not drawn),.,.,.,8.6,.,.
COc1ccccc1C(=O)Nc1ccc2oc(-c3ccc(F)cc3)nc2c1,-15.7,24.7,251.9*,5.3,4.5,29.2
CC(=O)Oc1ccc2c(C)cc(=O)oc2c1I,.,.,.,1.8,.,.
COc1cc(NC(=O)c2ccc3ccccc3c2)c(OC)cc1Cl,.,.,.,3.3,.,.
Cc1cc(NS(=O)(=O)c2ccc(Nc3nc(-c4sc(N)nc4C)cs3)cc2)no1,-4.1,56.5*[fluorescence artefact?],55.2,9.5,7.1,22.0
O=C(CC1Nc2ccccc2NC1=O)Nc1cccc(C(=O)O)c1 (stereo not drawn),.,.,.,52.2*,.,.
CCOc1ccc(C(=O)Nc2cccc(-c3nc4cc(CC)ccc4o3)c2)cc1[N+](=O)[O-],.,.,.,-2.1,.,.
O=C1c2cccnc2C(=O)N1c1cccc(-c2nc3ccccc3o2)c1,-10.1,32.7,59.2,15.7,7.8,53.1*[fluorescence artefact?]
Cc1ccc(Nc2cc(=O)[nH]c(=O)[nH]2)cc1,.,.,.,-26.0,.,.
O=C(CCNc1ccc(F)cc1)c1ccc(Cl)c(Cl)c1,.,.,.,-10.6,.,.
CC1=C(C#N)c2nc(N)c(C#N)c(C)c2/C1=C\c1ccc(-c2cccc(Cl)c2)o1,.,.,.,4.3,.,.
COC(=O)c1ccc(Cn2cnc3c(sc4nc(N5CCOCC5)c5c(c43)CCCC5)c2=O)o1,-5.4,36.1,202.6*,7.0,-2.5,10.4
COc1ccc(CCn2c(=N)c(C(=O)NCc3ccco3)cc3c(=O)n4ccccc4nc32)cc1OC,16.3,33.6,67.2,0.1,6.5,35.3
O=C(Oc1ccc(N2C(=O)CCC2=O)cc1)c1ccco1,-1.9,3.8,103.1,-1.1,2.6,60.0*
COc1ccc(CC(=O)Nc2ccc(-c3nc4cc(C)ccc4o3)c(O)c2)cc1OC,-69.5,53.4*[fluorescence artefact?],122.0,20.5,8.2,89.8*[fluorescence artefact?]
O=C(CC1Sc2ccccc2NC1=O)Nc1ccc([N+](=O)[O-])cc1 (stereo not drawn),.,.,.,-14.7,.,.
CN(C)/C=C/C=C/C(=O)c1ccc(/C=C/C=C/N(C)C)o1,.,.,.,103.2*,.,.
COC(=O)Oc1c(Br)c(=O)oc2ccccc12,-7.7,45.3,31.5,-4.9,8.4,63.8*
CCN(CC)c1ccc2cc(-c3nnc(-c4ccc(Br)cc4)o3)c(=O)oc2c1,-7.8,32.7,209.6*,.,2.7,33.1
CCOc1ccc(C(=O)Nc2cccc(NC(=O)c3cccc4ccccc34)c2)cc1,.,.,.,-8.3,.,.
N=C1C(c2nc3ccccc3[nH]2)=C(O)CN1c1ccc(CC(=O)O)cc1,-10.0,57.5*,51.5,.,-1.5,24.8
COc1ccc2nc(-c3ccco3)c(-c3ccco3)nc2c1,20.1,98.1*[fluorescence artefact?],11.6,.,0.1,97.1*[fluorescence artefact?]
O=C(CSc1ccc(Cl)cc1)Nc1ccc(F)c(Cl)c1,.,.,.,0.3,.,.
COC(=O)CSc1ncnc2c1sc1nc(N3CCOCC3)c3c(c12)CCCC3,8.6,35.8,391.3*[fluorescence artefact?],.,0.8,12.1
COc1cccc(NC2SC(=O)N(c3ccccc3)C2=O)c1 (stereo not drawn),-7.5,-2.1,203.6*,0.2,10.7,-15.9
O=S(=O)(Nc1ccc(-c2nc3cccnc3s2)cc1)c1cccs1,4.7,21.5,175.0,0.2,3.2,23.9
O=S(=O)(Nc1ncnc2sc3c(c12)CCC3)c1ccc2ccccc2c1,0.1,52.9*,58.7,.,-4.1,38.0

# Screens: PubChem BioAssay, several laboratories
